Source: PubChem (National Center for Advancing Translational Sciences (NCATS))
Vif-APOBEC3G blk: blocks the Vif interaction with human APOBEC3G; HeLa A3G-eYFP + Vif (tagged APOBEC3G with the HIV-1 protein that degrades it), YFP fluorescence, overnight; Potency, µM (highest dose often 46.1 µM), for inactives: top-dose activity, negative = active, most hits filed as inhibitors; hit rate 0.076% among 410,000; also: % is scaled to controls: 0 for no effect and ±100 for the full control effect; nearly all actives have a fitted effect of over 60% in size
Target sequence (Q9HC16 whole entry, looked up): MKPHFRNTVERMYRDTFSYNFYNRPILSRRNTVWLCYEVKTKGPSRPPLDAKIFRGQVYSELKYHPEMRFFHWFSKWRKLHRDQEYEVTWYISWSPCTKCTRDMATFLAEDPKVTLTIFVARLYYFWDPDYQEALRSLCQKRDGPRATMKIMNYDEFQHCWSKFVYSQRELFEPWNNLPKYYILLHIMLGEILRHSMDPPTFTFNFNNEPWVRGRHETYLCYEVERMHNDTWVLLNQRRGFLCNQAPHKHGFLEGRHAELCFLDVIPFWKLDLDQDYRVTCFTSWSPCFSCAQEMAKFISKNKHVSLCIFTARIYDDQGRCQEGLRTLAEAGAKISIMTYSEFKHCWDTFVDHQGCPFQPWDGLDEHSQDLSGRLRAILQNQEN
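HeLa cells stably expressing Vif and C-terminally eYFP-tagged A3G, seeded overnight at 37 deg C, then exposed to compound by pintool overnight at 37 deg C. Rise in yellow fluorescence (Ex 488/Em 500-530, Acumen) marks blocked Vif-driven A3G degradation.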
Epigenetic derep: derepresses silenced GFP reporter in murine cells | murine LDR cells, GFP reporter derepression, 30 h | Potency, µM (series often up to 53.9 µM), inactives show top-dose GFP activation, actives largely listed as activators | hit rate 0.2% among 280,000; also: % of control where 0% means no effect; nearly all actives have a fitted effect of over 60% in size
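Murine LDR cells carrying a silenced, genomically integrated CMV-driven GFP reporter were exposed to compound for 30 hours at 37 C. After PBS washes, GFP-positive cells (20–120 um objects) were counted by laser-scanning microplate cytometry.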
PINK1 expr mod: changes PINK1 expression; hit rate 0.2% among 410,000; Potency, µM (titrated, usually from 76.6 µM), for the others: at the top dose activation (PINK1 increase), actives largely listed as activators; PINK1 immunofluorescence, high-content cytometry, 24 h; active = well fitted activation curve with a large enough effect; inconclusive = small, poorly fitted or top-dose-only effect; cell line not stated here; also: % of control where 0% means no effect; nearly all actives have a fitted effect of over 65% in size
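Readout is PINK1 immunofluorescence, quantified alongside mitochondrial, cell and nuclear markers by laser-scanning microplate cytometry. Cells from a stable line were exposed to compound titrations (5 concentrations) for 24 hours, with CCCP controls.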
Vif-APOBEC3F blk: blocks the Vif interaction with APOBEC3F | hit rate 0.2% among 390,000 | AID 602313 | Potency, µM (doses to about 46.1 µM), inactives show at the top dose activity, negative = active | HeLa A3F-eYFP + Vif (tagged APOBEC3F with the HIV-1 protein that degrades it), YFP fluorescence increase; also: % of control where 0% means no effect; nearly all actives have a fitted effect of over 65% in size
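Fluorescence increase (Ex 488/Em 500-530) after overnight compound treatment at 37 deg C flags inhibition of Vif-driven A3F-eYFP loss in stable HeLa A3F-eYFP/Vif cells seeded overnight beforehand.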
Active calls of the source: *; ? = inconclusive; nt = no result given. Rows were chosen to be rich in hits. Some 0.52% of all compounds tested hit in one or more screens of this group. Unless noted, calls follow the shape of the dose curve; as a rule, active = well fitted curve in the direction sought with a large enough effect; inconclusive = small, poorly fitted or top-dose-only effect, or another doubt; inactive = no such curve, though single readings can be large; an effect the other way counts as inactive or inconclusive. Potency is read from the fitted curve at half-maximal effect.

SMILES	Vif-APOBEC3G blk	Epigenetic derep	PINK1 expr mod	Vif-APOBEC3F blk
COc1cc(NC(=O)c2noc3c2CCC3)c(OC)cc1Cl	-2.1%	-1.1%	11.2µM*	-6.0%
CC(C)N1CCc2c(sc(NC(=O)c3nc4ccccc4s3)c2C(N)=O)C1	-14.8%	-4.2%	25.4%	?
CCCC[C@@H](C=O)NC(=O)[C@H](CC(C)C)NC(=O)[C@H](CC(C)C)NC(C)=O	nt	11.2µM*	nt	nt
O=C(NCC1Cc2cccc(-c3nccs3)c2O1)c1ccnc(Cl)c1 (stereo not given)	nt	nt	1.1%	nt
O=[N+]([O-])c1ccc(N/N=C/c2c[nH]c3ccccc23)cc1	7.94µM*	14.1µM*	-0.7%	12.6µM*
CCCCCc1c(-c2ccc(F)cc2)ncn1CCc1ccccc1OC	nt	nt	-1.1%	nt
O=C(/C=C/c1ccncc1)c1cc(Cl)ccc1O	?	1.1%	0.5%	25.1µM*
Cc1[nH]c2ccccc2c1/C=N/Nc1ccc([N+](=O)[O-])cc1S(=O)(=O)Nc1ccc(Cl)cc1	-8.0%	?	6.8%	?
CCN1/C(=C/c2ccc3cc(C)ccc3[n+]2CC)Sc2ccc3sccc3c21	-21.1%	nt	?	?
Cc1cc(F)ccc1S(=O)(=O)Nc1ccccc1C(=O)Nc1ccccc1-c1nc2ccccc2[nH]1	-2.6%	-1.1%	44.7µM*	-3.1%
CCN(CC)c1ccc(/C=C2\SC(=O)N(C(C)C)C2=O)o1	?	7.08µM*	?	?
COc1ccccc1C1CN(CCNC(=O)c2ccccc2Cl)Cc2ccccc2O1 (stereo not given)	nt	nt	-0.5%	nt
Cc1cc(C)n(Cc2cccc(C(=O)NCC3Cc4cccc(-c5ncccn5)c4O3)c2)n1 (stereo not given)	nt	nt	-0.6%	nt
CN(C)c1ccc(/C=C/c2ccnc3ccc4ccccc4c23)cc1	5.9%	nt	nt	nt
Cc1cccc(C(=O)N[C@H]2CC[C@@H](n3cc(C(=O)N4CCCC4)nn3)CC2)c1	nt	nt	0.4%	nt
CN1C/C(=C/c2ccncc2)C(=O)/C(=C/c2ccncc2)C1	4.1%	nt	0.3%	?
NNc1nnc2c3cc(F)ccc3n(Cc3ccccc3)c2n1	-3.1%	1.3%	31.6µM*	6.0%
COC(=O)c1sc(NC(=O)c2cc(-c3ccccc3)nc3ccccc23)c(C#N)c1C	-12.8%	-1.1%	5.62µM*	-18.1%
CCC(C(=O)NCc1cc(OC)ccc1OC)n1nc(C)c2sc3ccccc3c2c1=O (stereo not given)	nt	-3.2%	0.4%	nt
S=C(NNc1ccnc2cc(Cl)ccc12)Nc1ccc(Cl)cc1Cl	-5.9%	0.0%	8.91µM*	?
CC(C)(C)c1ccc(Oc2nc3ccccn3c(=O)c2/C=C(\C#N)c2nc3ccccc3[nH]2)cc1	-4.8%	25.1µM*	28.2µM*	?
Cc1ccc2c(c1)CN(CCNC(=O)C(C)Oc1ccccc1)CC(C)O2 (stereo not given)	nt	nt	-1.0%	nt
CCCCSc1c(C)c2cc3c(cc2[nH]c1=O)OCO3	-0.8%	4.0%	5.62µM*	-0.5%
COc1ccc(-n2c(CNC(=O)c3ccc(OC)cc3OC)nnc2SC)cc1	nt	nt	-1.1%	nt
CC(C)N1CCc2c(sc(NC(=O)c3ccc(S(=O)(=O)N4CCc5ccccc54)cc3)c2C(N)=O)C1	20µM*	?	-1.3%	6.31µM*
SMILES	Vif-APOBEC3G blk	Epigenetic derep	PINK1 expr mod	Vif-APOBEC3F blk
COCc1c(C(=O)N2CCN(C3CCCC3)CC2)cnn1-c1nccc(-c2cccs2)n1	nt	nt	-0.2%	nt
Cc1ccc2oc(-c3cc(NC(=O)c4cccs4)cc(C)c3O)nc2c1	-0.9%	0.0%	-0.6%	1.1%
CN1C(=CC=C2C=C(I)C(=O)C(I)=C2)C(C)(C)c2ccccc21	-1.9%	0.0%	5.1%	-8.0%
Cc1cccc(NC(=O)CSc2nc(-c3cccs3)cc(C(F)(F)F)c2C#N)c1	-1.6%	14.1µM*	6.1%	2.6%
CCOC(=O)Cn1c(=NC(=O)c2ccc([N+](=O)[O-])s2)sc2ccccc21	-0.5%	?	25.1µM*	?
CSc1nnc(CNC(=O)c2c(-c3ccccc3)noc2C)n1-c1ccc(F)cc1	nt	nt	0.7%	nt
CC1CCN(c2ccc3c(c2)S(=O)(=O)c2cccc(C(=O)NCc4cccc(F)c4)c2C3=O)CC1	20µM*	nt	-1.4%	?
O=C(Nc1ncc(S(=O)(=O)c2ccc([N+](=O)[O-])cc2)s1)c1cccnc1	-11.7%	9.3%	2.2%	-3.4%
COc1ccc(C(=O)C2CCCN(Cc3cccn3-c3ccccn3)C2)c(OC)c1 (stereo not given)	6.9%	-0.2%	39.8µM*	17.4%
COC(=O)c1sc2nc(CSc3ccc(Br)cc3)[nH]c(=O)c2c1C	-4.1%	7.3%	12.4%	11.2µM*
Cc1cccnc1NCc1ccc(O)c2ncccc12	-16.5%	6.31µM*	14.1µM*	0.0%
CC1(C)CC(=O)C2=C(C1)NC(Nc1nc3ccccc3o1)=NC2c1ccccc1Cl (stereo not given)	0.7%	nt	-0.4%	nt
Cc1cccc(NC(=O)Cn2cc(C(=O)C3CC3)c3ccccc32)c1	0.8%	nt	5.9%	0.0%
CCCN(CCC)c1ccc(/C=C/c2ccnc3ccccc23)cc1	11.2µM*	nt	nt	nt
COc1c(OC(C)=O)ccc(/C=C/c2ccc3ccccc3n2)c1[N+](=O)[O-]	0.4%	0.4%	10µM*	-7.2%
O=C(NCc1nnc2n1CCN(Cc1cccc(Cl)c1)CC2)c1cccc(F)c1	nt	nt	2.5%	nt
CCN(CC)c1ccc(/C=C/C(=O)c2ccc(Br)cc2)cc1	?	15.8%	18.4%	25.1µM*
CCn1ncc(C2=NOC(C(=O)NCc3ccccc3)C2)c1C (stereo not given)	?	0.9%	12.6µM*	-4.4%
CC(=O)NC(c1cc(Cl)c2cccnc2c1O)C1CC1 (stereo not given)	5.01µM*	nt	6.2%	?
CCCCCCCNC1=CC(=O)CC(c2ccccc2)C1 (stereo not given)	-2.5%	0.0%	39.8µM*	1.5%
CCn1cc([N+](=O)[O-])c(C(=O)Nc2nc(-c3ccc(C)c(C)c3)c(C)s2)n1	-4.1%	2.9%	2.82µM*	-5.1%
CCN(CC(=O)NCc1ccc(F)cc1)C(=O)/C=C/c1ccc(OC)c(S(=O)(=O)NC(C)C)c1	2.82µM*	nt	10.1%	-2.0%
COc1ccc(-c2cc(C(F)(F)F)c(C#N)c(SCC(=O)Nc3cccc(C)c3)n2)cc1	-9.5%	4.8%	-0.8%	-2.7%
COc1cccc(-n2c(SC)nnc2C2CCN(Cc3nc4ccccc4s3)CC2)c1	nt	nt	1.2%	nt
COCc1c(C(=O)N2CCN(c3ccccc3O)CC2)cnn1-c1nccc(-c2cccs2)n1	nt	nt	0.9%	nt
O=c1c(Cl)c2oc3ccccc3nc-2c2ccccc12	?	22.4µM*	?	?
COc1ccc2nc(/N=C(\N)NC(=O)C(C)(C)C)nc(C)c2c1	1.8%	-1.1%	1.8%	2.6%
COc1cc(-c2cc(C)c3c(OC)ccc(OC)c3n2)cc2c1OCCN(C(=O)C(C)c1n[nH]c(=O)c3ccccc13)C2 (stereo not given)	nt	nt	0.9%	nt
COc1ccc(OC)c(CN2C[C@H](Sc3ccc(F)cc3)C[C@H]2C(=O)N(C)C)c1	nt	nt	-0.7%	nt
CC(=O)Oc1ccc2c(=O)c(-c3ccccc3)coc2c1	-4.1%	-2.6%	-0.3%	-9.0%
